Compound activity: PubChem, National Center for Advancing Translational Sciences (NCATS)
The list is not random: actives were taken first. Their share in the collection is about 1.3%.
PTHR1 ag: PTHR1 (human) receptor agonism; 0.075% of 410,000 active; HEK293 GP2 PTHR1 cells, GloSensor cAMP luminescence, 1 h; Potency, µM (highest dose often 115 µM), for inactives: at the highest dose activation, usual class: activators; AID 743266; Q03431; note: potency is the fitted concentration of half-maximal effect; nearly all actives have a fitted effect of over 55% in size
Target sequence (Q03431 whole entry, looked up): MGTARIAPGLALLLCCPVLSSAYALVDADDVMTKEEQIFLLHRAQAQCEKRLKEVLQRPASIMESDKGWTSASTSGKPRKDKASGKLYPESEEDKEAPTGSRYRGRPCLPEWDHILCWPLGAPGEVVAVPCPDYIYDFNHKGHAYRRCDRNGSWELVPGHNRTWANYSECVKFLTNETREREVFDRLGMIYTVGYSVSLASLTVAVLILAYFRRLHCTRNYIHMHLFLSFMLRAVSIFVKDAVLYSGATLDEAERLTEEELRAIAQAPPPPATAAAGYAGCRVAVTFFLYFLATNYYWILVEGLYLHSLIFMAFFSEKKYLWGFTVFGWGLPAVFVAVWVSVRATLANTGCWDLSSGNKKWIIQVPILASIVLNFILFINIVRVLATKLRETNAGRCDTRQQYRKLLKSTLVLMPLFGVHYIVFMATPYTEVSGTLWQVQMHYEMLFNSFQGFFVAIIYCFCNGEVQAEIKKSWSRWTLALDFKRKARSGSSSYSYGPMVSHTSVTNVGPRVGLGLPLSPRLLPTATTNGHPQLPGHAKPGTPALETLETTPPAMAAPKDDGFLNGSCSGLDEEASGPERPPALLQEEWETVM
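HEK-293-derived GP2 cells expressing PTHR1 and a GloSensor cAMP reporter, 3,000/well, plated overnight, given luciferin plus IBMX (each 0.5 mM as added) for 1 h at 37 °C, then compound for 1 h at 37 °C. Luminescence was read after 15 min at room temperature.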
TCR activator: activators of T cell receptors. primary human leukocytes, anti-CD3, IL-2 HTRF, 48 h. 330,000 tested, under 10 active. AID 504894. Potency, µM (highest dose often 9.22 µM), for inactives: at the top dose activation of IL-2 secretion, most hits filed as activators; note: % of control where 0% means no effect
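HTRF read-out of IL-2 secretion: europium cryptate donor excited at 320nm, d2 acceptor emission at 665nm. Cells were primary human leukocytes incubated 48 hr with compounds and a-CD3 beads, supplying TCR signal only.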
IL-2 act: IL-2 activation | 0.065% of 360,000 active | IL-2 activation reporter assay, cell-based qHTS; stimulated with anti-CD3/CD4/CD28 beads; in transgenic mouse T cells | activation, % (series mostly up to about 46 µM); in the data active = activation above about 50%; inconclusive = mostly about 30% to 49%; note: 0% is about no effect
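Quantitative HTS in unstimulated transgenic mouse T cells, with memory T cells as non-tolerant control and PMA/ionomycin as tolerance-bypass control. Compound pretreatment lasted 60 minutes before 18 h bead stimulation; EGFP/DsRed fluorescence read.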
BRCA1 expr up: BRCA1 expression activation. MCF7-BRCA1-FFLuc reporter, luminescence, 48 h; response scale: scaled: vehicle 0%, 10 µM genistein 100%. Potency, µM (titrated, usually from 46.1 µM), without a hit: top-dose activation, actives largely listed as activators. 1.1% of 380,000 active; note: potency is the fitted concentration of half-maximal effect; nearly all actives have a fitted effect of over 80% in size
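MCF7-BRCA1-FFLuc cells, 2000/well in phenol-red-free MEM, attached 2 h then treated 48 h at 37 C. Luciferase luminescence read 15 min after reagent; normalized to genistein maximum activation (10microM) and DMSO, concentration-response fitted.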
Chronic BCR inh: blocks chronic active B-cell receptor signaling; AID 493014; Potency, µM (doses to about 46.1 µM), for the others: top-dose activity change, negative = inhibition, actives largely listed as inhibitors; ABC-DLBCL IkBa-CBG/CBR reporter, luminescence ratio, 4 h; 0.05% of 340,000 active; active = well fitted inhibition curve with a large enough effect in the signal ratio, with a control signal flat, not every such curve was filed as active; inconclusive = small, poorly fitted or top-dose-only effect, or effect the other way, or a change in a side signal; the % refers to the signal ratio;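 note: potency is the fitted concentration of half-maximal effect; plate controls were basal doxycycline-induced cells for no effect and cells given 10 µM MG132 for full effect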
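TMD8 ABC-DLBCL cells carrying doxycycline-inducible green luciferase fused to IkappaBalpha plus unfused red luciferase were exposed to compounds (up to 46 uM) for 4 hrs at 37C. Activity came from the overlap-corrected green/red luminescence ratio.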
Mito fusion yeast: blocks mitochondrial division or promotes mitochondrial fusion. AID 485298. Potency, µM (titrated, usually from 46.1 µM), inactives show top-dose growth rescue (activation), actives largely listed as activators. S. cerevisiae fusion-defective mutant growth rescue, CellTiterGlo 48 h. 0.23% of 320,000 active; note: potency is the fitted concentration of half-maximal effect; % of control where 0% means no effect; nearly all actives have a fitted effect of over 45% in size
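Compounds are tested for their ability to restore growth of mitochondrial fusion-defective yeast strains at non-permissive 37C in YPEG medium over 48 hours. Viability is quantified by luciferase luminescence.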
* = called active by the depositor; i = inactive; ? = inconclusive; . = no result shown; [ ] = dose if it differs, or a comment. Unless noted, calls come from the whole dose curve; as a rule, active = well fitted curve in the direction sought with a large enough effect; inconclusive = small, poorly fitted or top-dose-only effect, or another doubt; inactive = no such curve, though single readings can be large; an effect the other way counts as inactive or inconclusive.

SMILES	PTHR1 ag	TCR activator	IL-2 act	BRCA1 expr up	Chronic BCR inh	Mito fusion yeast
O=C(Nc1nnc(CC2=CCCCC2)s1)c1cccs1	-29.8%	-112.5%	0.8	6.31µM*	2.3%	19.9%
Nc1nc2ccc(C(=O)Nc3ccccc3)cc2s1	3.98µM*	-25.6%	-0.4	44.1%	?	6.8%
Cc1ccccc1OCCCCn1cnc2ccccc21	-18.4%[57.5 µM]	1.5%	0.4	-35.9%	-6.4%	-3.8%
O=C(O)c1ccccc1C(=O)Nc1ccc(-c2csc(-c3ccccc3)n2)cc1	-26.9%	-1.5%[46.1 µM]	1.4	7.08µM*	?	2.7%
C(=N\NC1=Nc2cccc3cccc1c23)/c1cccnc1	-16.3%	-0.6%	-0.2	34.9%	?	-3.7%
COc1ccc(-c2nc3ccccc3c(=O)n2O)cc1	50.1µM*	-9.2%	-3.7	-0.5%	-6.6%	-9.2%
c1ccc(-c2csc(NC3CCCCC3)n2)cc1	-22.3%	-2.2%	-0.9	2.82µM*	-13.9%	-11.3%
Cn1c(CN2CCCC2)nc2cc(NC(=O)Nc3ccccc3)ccc21	-9.0%[57.5 µM]	4.7%	-0.1	11.2µM*	?	-1.1%
O=C(Nc1nccs1)c1ccc(-c2ccc(Cl)cc2)o1	-3.1%	6.1%	-3.1	?	?	?
COc1ccc(NC(=S)Nc2ccccn2)cc1	-9.8%	0.1%	0.0	3.98µM*	?	-6.9%
COc1cccc2c1OCC(C(=O)Nc1nccs1)=C2	-26.7%	2.6%	1.2	4.47µM*	?	-14.1%
Cc1ccc(NC(=S)NNC(=S)Nc2ccc(C)cc2C)cc1	-23.3%	5.4%	-3.6	-49.8%	17.8µM*	?
CCOc1ccc(CCNC(=O)c2ccc3ccccc3n2)cc1OCC	i	1.1%	-2.2	-1.6%	6.1%	-4.5%
O=C(NC(=S)NC1CCCCC1)c1ccc(F)cc1	-28.3%	10.3%	-1.2	11.2µM*	-13.4%	-3.5%
C1=Nc2ccccc2/C1=C/c1ccccc1	.	.	.	-5.1%	.	.
CCOc1ccc(N=C(/C(C(=O)C(=O)N2CCOCC2)=C(/O)c2ccccc2)c2ccccc2)cc1	-3.3%	7.0%	0.1	11.2µM*	?	-1.7%
CNC(=O)c1ccc(-c2nc(-c3ccccc3)cs2)cc1	-4.1%	-0.3%	0.7	2.51µM*	?	-1.2%
CCOC(=O)c1c(-c2ccc(C)cc2)csc1NC(=O)CCN1CCOCC1	i	15.5%[46.1 µM]	0.0	-46.9%	2.4%	12.6µM*
CCn1cc(C(=O)OCC(=O)c2cc(C)n(-c3ccc(OC(F)F)cc3)c2C)c(=O)c2ccc(C)nc21	-20.5%	6.2%[46.1 µM]	0.2	-32.2%	-4.5%	11.4%
Clc1ccc(-c2nc(CSc3ccccn3)cs2)cc1	-36.9%	.	2.2	10µM*	.	.
O=C(Nc1ccccc1F)c1ccc(O)c2ncccc12	.	.	.	.	?	1.6%
CC(=O)N(C)c1ccc(NC(=O)Nc2ccc(C)cc2)cc1	-12.5%	-18.0%	-0.1	89.0%	?	-0.4%
Cc1ccc(C(=O)NCCc2ccccc2)cc1S(=O)(=O)N1CCOCC1	-31.6%	-5.4%	0.2	11.2µM*	?	-2.9%
O=C(CCc1ccccc1)OCC(=O)c1cccc([N+](=O)[O-])c1	-3.4%	.	-0.2	-2.6%	6.1%	-5.9%
COC(=O)[C@@H]1CCCN1C(=O)CCc1nnc(CCC2CCCCC2)o1	-23.5%	-0.2%	-2.5	11.2µM*	?	-2.7%
SMILES	PTHR1 ag	TCR activator	IL-2 act	BRCA1 expr up	Chronic BCR inh	Mito fusion yeast
S=c1nc(-c2ccc(Cl)cc2)[nH][nH]1	-9.1%	0.2%	-0.3	14.2%	?	18.1%
COc1cc(C)ccc1OCCCOc1ccccc1Cl	-10.6%[57.5 µM]	2.7%	-0.5	12.6µM*	13.5%	-4.1%
COc1ccc2c(c1)CCc1c(C(=O)N3CCOCC3)noc1-2	-44.2%[57.5 µM]	0.0%	-1.6	2.82µM*	?	3.3%
Cn1c(C(=O)NCc2cccs2)cc2oc3ccccc3c21	-38.1%[57.5 µM]	-1.6%	-1.1	12.6µM*	1.0%	1.1%
C/C(=C\c1ccccc1)C(=O)Nc1nccs1	-4.8%	0.6%	0.3	3.16µM*	1.0%	?
CC(C)(C)OC(=O)N/N=C\C=C\c1ccc2c(c1)OCO2	-26.9%	-5.2%	-3.0	7.94µM*	-0.4%	2.2%
CC(C)(C)OC(=O)N/N=C/c1ccc(Br)cc1	-15.8%	0.9%	0.2	3.55µM*	?	8.3%
COc1ccc(C(=S)NC2CCCCC2)cc1	i	4.1%	0.5	?	?	-1.8%
O=C(CCN1C(=O)c2ccccc2C1=O)N1CCOCC1	i	9.0%[46.1 µM]	-2.4	0.0%	-18.4%	-3.6%
Fc1ccc(Nc2ccc(-c3ccc(F)cc3)nn2)cc1	-15.8%	3.6%	-0.9	5.62µM*	-27.3%	17.5%
CS(=O)(=O)N1CCN(Cc2cc3nc(-c4cccc5[nH]ncc45)nc(N4CCOCC4)c3s2)CC1	.	.	.	-69.9%[92.2 µM]	.	.
COc1cccc(OC)c1C(=O)Nc1ccc(S(=O)(=O)N2CCCCC2)cc1	i	8.5%	0.2	-2.8%	-12.7%	11.8%
Cc1ccc(OCC(=O)N2CCc3ccccc3C2)c(Br)c1	-40.3%	-7.4%	-0.4	12.6µM*	?	17.9%
CNc1cncc(-c2cccc(OC)c2F)n1	i	.	-0.5	11.2µM*	.	.
O=C(Oc1ccc(-c2cnc3ccccc3n2)cc1)c1cccc([N+](=O)[O-])c1	-18.8%[57.5 µM]	-1.3%	-0.1	3.16µM*	13.3%	1.8%
O=C(O)c1ccc(N=Nc2c(O)[nH]c3ccc(Br)cc23)cc1	-32.9%	0.4%	1.9	5.62µM*	?	13.9%
COc1ccc2nc(/N=C(\N)NC(=O)C(C)(C)C)nc(C)c2c1	-3.3%[57.5 µM]	-3.9%	-0.2	11.2µM*	?	2.3%
Cc1nc([N+](=O)[O-])cn1CC(O)c1ccc2c(c1)OCCCO2 (stereo not drawn)	.	.	.	23.4%	.	.
COc1ccc(C(=O)Nc2ccc(N3CCN(C)CC3)cc2)cc1OC	27.0%	6.3%	-1.3	2µM*	-1.9%	0.1%
COc1ccc(N2C(=O)c3ccccc3NC2(C)C)cc1	-14.1%	3.9%	-2.6	10µM*	-17.7%	-5.6%
Cc1cc(Br)ccc1NC(=O)COC(=O)c1ccccc1OCC(=O)N(C)C	.	.	.	7.2%	.	.
COc1ccc(-c2nnc(N(C)C(=O)c3ccno3)s2)cc1	i	-0.8%[46.1 µM]	1.4	5.01µM*	-8.3%	-1.0%
CCOC(=O)c1ccc(Nc2ncnc3ccccc23)cc1	-14.8%	7.4%	-0.1	66.8%	-4.3%	-0.5%
CCc1cc(=O)oc2c(C)c(OCC(=O)N3CCC(C(=O)O)CC3)ccc12	18.9%	2.2%	-0.3	2.6%	?	-1.0%
